This is an account of results in PubChem BioAssay (NCI).

Assay [1] in a line: NCI Yeast Anticancer Drug Screen. Data for the rad50 strain (AID 155).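 Note: 0% = growth of vehicle-only cultures of the same strain.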 Conditions: S. cerevisiae rad50 strain growth inhibition; at 50.0 µM; hits give high values. Summed up: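 Cells are treated with compound, grown, and their growth is then scored against vehicle-only cultures of the same repair-deficient yeast strain.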
Assay [2] in a line: NCI Yeast Anticancer Drug Screen. Data for the mec2-1 strain (AID 157). Conditions: S. cerevisiae mec2-1 strain, at 50.0 µM, hits give high values. An outline of the steps: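 Cells of the genetically defined mec2-1 yeast strain are incubated with test compound. Inhibition of growth is calculated against vehicle-treated controls.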
Assay [3] is described as follows: NCI Yeast Anticancer Drug Screen. Data for the sgs1 mgt1 strain (AID 161).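 Note: 0% = growth of cultures given vehicle only.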 Conditions: S. cerevisiae sgs1 mgt1 strain, at 50.0 µM, hits give high values. Summed up: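 Test agents were incubated with a DNA-repair-mutant yeast strain. Growth was then read and compared against vehicle-treated controls.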
Assay [4] can be described thus: NCI Yeast Anticancer Drug Screen. Data for the cln2 rad14 strain (AID 165).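 Note: 0% = growth equal to vehicle treated cultures.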 Conditions: S. cerevisiae cln2 rad14 strain, at 50.0 µM, hits give high values. An outline of the steps: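 The screen exposed genetically defined yeast (cln2 rad14) to test compounds and scored growth inhibition relative to vehicle-treated controls.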
A short description of assay [5]: NCI Yeast Anticancer Drug Screen. Data for the bub3 strain (AID 167). Conditions: S. cerevisiae bub3 mutant strain, at 50.0 µM, hits give high values. Summed up: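 Part of a panel of yeast mutants defective in DNA damage repair or cell cycle regulation. Each strain is grown with compound, and inhibition is calculated relative to solvent-treated cultures.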
The nature of assay [6]: NCI Yeast Anticancer Drug Screen. Data for the mlh1 rad18 strain (AID 175). Conditions: S. cerevisiae mlh1 rad18 strain growth inhibition; at 50.0 µM; hits give high values. An outline of the steps: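 Compound-treated yeast growth, normalised to vehicle controls. Strain bears defined DNA repair mutations.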

SMILES strings stand for the structures. The panel holds about 79,000 compounds, 15% with a hit somewhere; the sample as a whole holds those more often. Unmarked numbers belong to inactive results. Activity calls are given as the source filed them. Cut-off read from the data, not from the text of the source: active = growth inhibition above about 70%; inactive = the rest.

With `CC(=O)N(C)N=NCCCl`, the growth inhibition in assay [1] was 26.2%; in assay [2] it was 7.2%; in assay [3], 10.2%; in assay [4] it was -29.1%; in assay [5] it was 12%; in assay [6] it was 3.85%.
Consider `FC(F)(F)C(F)(F)C(F)(F)c1nc(C(F)(F)C(F)(F)C(F)(F)F)nc(C(F)(F)C(F)(F)C(F)(F)F)n1`, for which the growth inhibition in assay [1] was 22.1%; in assay [2], -1%; in assay [3], 31.5%; in assay [4], 18.6%; in assay [5] it was 15.1%; in assay [6], 25.6%.
For the compound `Cc1[nH]n(C2=NCCN2)c(=O)c1Cc1ccccc1`, the growth inhibition was 4.6% in assay [1]; -6.95% in assay [2]; -24.2% in assay [3]; -26.3% in assay [4]; -10.6% in assay [5]; -61.6% in assay [6].
For the compound `COC(=O)C(=C/c1ccc(OC)cc1)/C(C(=O)O)=C(/C)c1ccccc1`, the growth inhibition is 9.9% in assay [1]; 17.1% in assay [2]; -14.2% in assay [3]; -11.2% in assay [4]; -18.6% in assay [5]; -9.8% in assay [6].
Take `COC(=O)CN(CC(=O)OC)C(C)=O`: the growth inhibition in assay [1] was -9.2%; in assay [2], -4.35%; in assay [3], -0.05%; in assay [4] it was 2.7%; in assay [5] it was 13.5%; in assay [6], 0.6%.
On to `Cc1ccc(Cl)cc1NC(=O)Oc1ccccc1C(=O)OCc1ccccc1`, for which the growth inhibition was -31.9% in assay [1]; -1.55% in assay [2]; 18.5% in assay [3]; -37.3% in assay [4]; 20.2% in assay [5]; 19.9% in assay [6].
For `Cc1nc(N)sc1C(=O)/C=C/c1ccc([N+](=O)[O-])cc1`, the growth inhibition in assay [1] is 16.2%; in assay [2], -2.6%; in assay [3], -15.7%; in assay [4], 20.8%; in assay [5], 15.1%; in assay [6], 9.45%.
On to `O=C(O)/C(=C/c1ccc([N+](=O)[O-])cc1)c1ccc([N+](=O)[O-])cc1`, for which the growth inhibition in assay [1] is 6.9%; in assay [2], -4%; in assay [3], 2.05%; in assay [4], -35.4%; in assay [5], -1.7%; in assay [6], 1.55%.
As for `O=[N+]([O-])c1ccc(C2=NCC=CCO2)cc1`, the growth inhibition in assay [1] is 18%; in assay [2] it was 16.2%; in assay [3], 7.55%; in assay [4], -6.55%; in assay [5] it was 4.5%; in assay [6] it was 12.8%.
Regarding `CCCCC1CCC(=O)NC1=O` (stereo not given), the growth inhibition in assay [1] is 4.25%; in assay [2], 29.6%; in assay [3] it was 5.8%; in assay [4], 5.2%; in assay [5], 14.7%; in assay [6] it was 1.9%.
Regarding `Nc1nnnn1C(=O)NCCCl`, the growth inhibition in assay [1] was -6.55%; in assay [2], 0.6%; in assay [3], -6.45%; in assay [4] it was -24.8%; in assay [5], -20.4%; in assay [6] it was -5.25%.
Turning to `O=c1oc2c(c(N(c3ccccc3)c3ccccc3)c1Cl)CCc1nc(-c3ccccc3)sc1-2`, the growth inhibition in assay [1] is 3%; in assay [2] it was -1.25%; in assay [3], -7.6%; in assay [4] it was 10.8%; in assay [5] it was -1.55%; in assay [6] it was -14.9%.
Regarding `COc1ccccc1C1CCCCC1OS(=O)(=O)c1ccc(C)cc1` (stereo not given), the growth inhibition in assay [1] was -1.15%; in assay [2] it was 3.45%; in assay [3], -18.4%; in assay [4], -9.65%; in assay [5], 12.2%; in assay [6], -9.8%.
As for `O=C1NC(=O)C2(CCN(Cc3ccccc3)CC2)N1c1ccccc1`, the growth inhibition in assay [1] was 8.95%; in assay [2], 0.1%; in assay [3] it was -5.1%; in assay [4], 6%; in assay [5], 13.3%; in assay [6], 3.15%.
In the case of `O=C(Nc1ccc([N+](=O)[O-])cc1)N1CCOCC1`, the growth inhibition is 4.8% in assay [1]; -17.8% in assay [2]; 21.5% in assay [3]; -1.25% in assay [4]; 25.2% in assay [5]; 15.2% in assay [6].
As for `CC(C)(C)c1cc(C(c2ccc3c(c2)OCO3)N2CCOCC2)c(O)c(C(C)(C)C)c1` (stereo not given), the growth inhibition is 12.3% in assay [1]; -12.3% in assay [2]; -2.05% in assay [3]; 14.8% in assay [4]; 13.1% in assay [5]; 16.9% in assay [6].
Turning to `ClCC1=NC2C(Cl)C(Cl)C(Cl)C(Cl)C2N1` (stereo not given), the growth inhibition is 87.8% (active) in assay [1]; 77% (active) in assay [2]; 94.7% (active) in assay [3]; 87.5% (active) in assay [4]; 75.9% (active) in assay [5]; 94% (active) in assay [6].
Take `CC1=NN2C(c3ccc(C)cc3)=CSC2=NC(C)(C)C1`: the growth inhibition in assay [1] was 20.6%; in assay [2], -1.45%; in assay [3] it was 2.45%; in assay [4], 19.8%; in assay [5] it was 5%; in assay [6], -1.1%.
Regarding `O=C(CC(=O)n1nc(-c2ccccc2)c(N=Nc2ccc(Cl)cc2)c1-c1ccccc1)Nc1ccc(Cl)cc1`, the growth inhibition in assay [1] was -6.75%; in assay [2], -19.1%; in assay [3], -11.9%; in assay [4], -19.3%; in assay [5], -11.1%; in assay [6], -16.8%.
For the compound `CCCC(=O)c1c(NOC2OCC(OC(C)=O)C(OC(C)=O)C2OC(C)=O)nc(OC)n(C)c1=O` (stereo not given), the growth inhibition in assay [1] is -24.7%; in assay [2] it was 3.1%; in assay [3], -40.1%; in assay [4], 6.8%; in assay [5], -15.9%; in assay [6], -16.6%.
